Our source for the growth inhibition, inhibition and outcome values is PubChem BioAssay.

The nature of assay [1]: antimalarial activity against Dd2 strain (AID 2302;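 active = growth inhibition above 50% at the single 2 µM test dose, taken to imply half-maximal potency below 2 µM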;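 also: 0% = DMSO untreated growth and 100% = chloroquine plus artemisinin killed control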). The conditions noted are these: P. falciparum Dd2 in RBCs, LDH growth readout, 72 h; at 2 µM; active compounds read high.
A short description of assay [2]: human hepatoma cell viability loss – ATP luminescence, cytotoxicity control for P. falciparum antimalarial project, primary screen (AID 2303;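 active = inhibition above 50%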;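 also: 0% = DMSO wells and 100% = digitonin-killed cells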). The conditions noted are these: HepG2 viability, 24-48 h, at 10 µM, active compounds read high.
Assay [3] addresses L-lactate dehydrogenase (Plasmodium falciparum (isolate CDC / Honduras)) (UniProt Q27743). Briefly: PfLDH activity inhibition – cell lysate, 3D7 strain, counter-screen for P. falciparum growth inhibition project (AID 2304).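 Also: 0% = vehicle and 100% = reference inhibitor.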 The conditions noted are these: P. falciparum 3D7 crude extract, LDH APAD/NBT absorbance; at 2 µM; active compounds read high. In general terms: The purpose of a counterscreen is to sort out artefacts and off-target activity.

A short description of assay [4]: inhibition of 3D7 malaria parasite growth – strain 3D7 (AID 2306).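 Also: 0% = DMSO wells and 100% = chloroquine plus artemisinin control wells.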 Conditions: P. falciparum 3D7 erythrocytic growth, LDH absorbance, 72 h; at 2 µM; active compounds read high.
Assay [5] has as its target Calcium-dependent protein kinase 1 (Plasmodium falciparum (isolate 3D7)) (UniProt P62344). In words: PfCDPK1 kinase inhibitors, biochemical, TCAMS library (AID 1159585; cut-off not given, nearly all actives have IC50 up to about 0.98 µM;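 also: inhibitors leave more ATP so luminescence rises with inhibition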). The conditions noted are these: recombinant PfCDPK1, Kinase-Glo ATP depletion luminescence.
The target of assay [6] is Plasmodium falciparum protein kinase 6 (PK6, PF3D7_1337100) (UniProt Q8IDW1). In words: PfPK6 kinase inhibitors, biochemical, TCAMS library (AID 1159586). The conditions noted are these: recombinant PfPK6, Kinase-Glo ATP depletion luminescence.
Sequence of Plasmodium falciparum protein kinase 6 (PK6, PF3D7_1337100) (Q8IDW1 1-305): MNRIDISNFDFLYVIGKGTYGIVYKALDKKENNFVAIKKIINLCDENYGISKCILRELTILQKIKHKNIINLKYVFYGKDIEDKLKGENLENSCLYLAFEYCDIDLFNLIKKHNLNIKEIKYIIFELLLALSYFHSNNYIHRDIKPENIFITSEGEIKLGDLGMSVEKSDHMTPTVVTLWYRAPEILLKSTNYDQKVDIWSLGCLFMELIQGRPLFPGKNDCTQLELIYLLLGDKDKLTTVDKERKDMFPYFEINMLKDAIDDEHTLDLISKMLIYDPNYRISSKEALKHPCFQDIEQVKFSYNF
Assay [7] addresses Protein kinase 7 (PK7), Plasmodium falciparum 3D7 (PF3D7_0213400) (UniProt Q7YTF7). In words: inhibition of Plasmodium PK7 catalytic activity – biochemical, TCAMS antimalarial set, Kinase-Glo luminescence (AID 1159587). The conditions noted are these: recombinant PfPK7, Kinase-Glo ATP depletion luminescence. (In Kinase-Glo more light means more ATP remaining.)
Assay [8] deals with Calcium-dependent protein kinase 4 (Plasmodium falciparum (isolate 3D7)) (UniProt Q8IBS5). In words: PfCDPK4 kinase inhibitors, biochemical, TCAMS library (AID 1159588; cut-off not given, nearly all actives have IC50 up to about 0.91 µM). The conditions noted are these: recombinant PfCDPK4, Kinase-Glo ATP depletion luminescence.
Sequence of Calcium-dependent protein kinase 4 (Plasmodium falciparum (isolate 3D7)) (Q8IBS5 whole entry, looked up): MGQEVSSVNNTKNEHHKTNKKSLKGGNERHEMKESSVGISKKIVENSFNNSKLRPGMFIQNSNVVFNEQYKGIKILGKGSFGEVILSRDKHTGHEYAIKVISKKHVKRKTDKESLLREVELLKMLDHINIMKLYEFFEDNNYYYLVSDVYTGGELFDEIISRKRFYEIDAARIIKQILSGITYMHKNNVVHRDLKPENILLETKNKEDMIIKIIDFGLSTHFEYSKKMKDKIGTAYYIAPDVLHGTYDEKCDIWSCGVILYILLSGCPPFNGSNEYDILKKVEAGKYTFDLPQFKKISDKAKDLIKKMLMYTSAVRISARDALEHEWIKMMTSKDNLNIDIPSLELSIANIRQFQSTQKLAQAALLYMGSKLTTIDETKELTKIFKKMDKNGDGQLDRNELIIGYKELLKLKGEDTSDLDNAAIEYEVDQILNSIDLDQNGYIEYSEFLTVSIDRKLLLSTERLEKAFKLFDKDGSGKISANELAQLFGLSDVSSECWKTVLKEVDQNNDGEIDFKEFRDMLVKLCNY

Structures are written as SMILES. A number with no mark means an inactive call. For part of these data: Results with a measured potency or affinity are listed apart. The source made the active and inactive calls. Unless noted, no rule for the calls is given here.

Sequence of L-lactate dehydrogenase (Plasmodium falciparum (isolate CDC / Honduras)) (Q27743 whole entry, looked up): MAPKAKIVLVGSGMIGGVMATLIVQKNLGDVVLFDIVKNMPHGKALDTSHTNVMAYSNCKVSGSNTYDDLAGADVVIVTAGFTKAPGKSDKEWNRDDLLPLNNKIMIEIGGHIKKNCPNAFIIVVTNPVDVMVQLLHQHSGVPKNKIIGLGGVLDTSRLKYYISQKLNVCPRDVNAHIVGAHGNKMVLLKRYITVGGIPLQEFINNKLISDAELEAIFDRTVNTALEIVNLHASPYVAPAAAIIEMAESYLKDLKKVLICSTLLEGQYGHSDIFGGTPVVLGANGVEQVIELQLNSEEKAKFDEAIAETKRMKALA
Sequence of Protein kinase 7 (PK7), Plasmodium falciparum 3D7 (PF3D7_0213400) (Q7YTF7 1-343): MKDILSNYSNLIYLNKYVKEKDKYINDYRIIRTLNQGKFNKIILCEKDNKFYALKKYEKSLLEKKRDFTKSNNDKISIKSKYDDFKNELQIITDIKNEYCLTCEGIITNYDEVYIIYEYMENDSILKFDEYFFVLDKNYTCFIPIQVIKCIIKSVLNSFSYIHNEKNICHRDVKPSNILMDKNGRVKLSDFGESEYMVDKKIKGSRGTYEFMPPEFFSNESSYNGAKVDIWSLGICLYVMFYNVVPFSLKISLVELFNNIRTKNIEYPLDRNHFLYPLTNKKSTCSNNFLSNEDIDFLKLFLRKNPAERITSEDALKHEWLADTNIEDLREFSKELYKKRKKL
Sequence of Calcium-dependent protein kinase 1 (Plasmodium falciparum (isolate 3D7)) (P62344 whole entry, looked up): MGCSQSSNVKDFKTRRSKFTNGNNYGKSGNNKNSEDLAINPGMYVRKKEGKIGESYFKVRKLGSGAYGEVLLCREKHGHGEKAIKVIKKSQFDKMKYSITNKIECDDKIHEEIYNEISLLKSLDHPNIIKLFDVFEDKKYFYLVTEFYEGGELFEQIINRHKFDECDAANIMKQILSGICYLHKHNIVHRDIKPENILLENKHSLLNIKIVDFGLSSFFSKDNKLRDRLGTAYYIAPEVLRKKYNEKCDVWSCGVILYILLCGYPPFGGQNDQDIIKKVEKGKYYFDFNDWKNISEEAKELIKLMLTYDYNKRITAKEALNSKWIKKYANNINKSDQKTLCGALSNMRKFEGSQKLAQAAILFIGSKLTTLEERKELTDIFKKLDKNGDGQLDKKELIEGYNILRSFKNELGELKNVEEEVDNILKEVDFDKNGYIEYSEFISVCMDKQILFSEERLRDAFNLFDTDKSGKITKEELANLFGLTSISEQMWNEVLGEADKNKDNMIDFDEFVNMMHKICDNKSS

Broadly, the inhibition is the change of the read-out against control, counted positive when it falls. For the molecule `O=[N+]([O-])c1ccc(N2CCCN(C(=S)Nc3ccc(F)cc3Br)CC2)nc1`, the growth inhibition in assay [1] is 99% (active); in assay [4], 100% (active). For the same molecule, the inhibition in assay [2] is 4%; in assay [3] it was -3%. In addition, the outcome in assay [5], in assay [6], in assay [7] and in assay [8] was inactive.

Take `O=c1cc(NCCCCNCc2cccc(C(F)(F)F)c2)[nH]c2ccccc12`: the growth inhibition was 34% in assay [1] and 94% (active) in assay [4]. Further, the inhibition in assay [2] is 13%; in assay [3] it was -1%. Moreover, the outcome in assay [5], in assay [6], in assay [7] and in assay [8] was inactive.

For the molecule `Cc1cccc2[nH]c(-c3ccc(-c4ccc(NC(=O)Nc5ccc(F)c(F)c5F)cc4)cc3)nc12`, the figures for the growth inhibition in assay [1] and in assay [4] were 97% (active) and 100% (active), respectively. The results for the inhibition in assay [2] and in assay [3] were 51% (active) and -1%, respectively. In addition, the outcome in assay [5], in assay [6], in assay [7] and in assay [8] was inactive.

`COc1ccccc1CN1CCC(CNC(=O)c2cc(-c3ccc(N(C)C)cc3)cs2)C1` (centres undefined): the growth inhibition in assay [1] was 16%; in assay [4] it was 82% (active). Moreover, the inhibition in assay [2] is 17%; in assay [3] it was -5%. The result in assay [5], in assay [6], in assay [7] and in assay [8] was inactive.

`CN1CCN(CCCN(Cc2cccc(-c3cccc(CNCc4ccc5c(c4)OCO5)c3)c2)C(=O)CCC2CCCC2)CC1`: the figures for the growth inhibition in assay [1] and in assay [4] were 80% (active) and 98% (active), respectively. In addition, the inhibition in assay [2] is 85% (active); in assay [3], 1%. Also, the outcome in assay [5], in assay [6], in assay [7] and in assay [8] was inactive.

With `Nc1nc(F)nc2nc[nH]c12`, the results for the growth inhibition in assay [1] and in assay [4] were 25% and 89% (active), respectively. In addition, the results for the inhibition in assay [2] and in assay [3] were 78% (active) and -2%, respectively. Also, the result in assay [5], in assay [6], in assay [7] and in assay [8] was inactive.

As to `CC(CN1CCN(C)CC1)C(=O)Nc1ccc(-c2ccc(-c3nc4ccc(F)cc4[nH]3)cc2)cc1` (centres undefined), the growth inhibition in assay [1] is 87% (active); in assay [4] it was 101% (active). In addition, the inhibition was 19% in assay [2] and -5% in assay [3]. The result in assay [5], in assay [6], in assay [7] and in assay [8] was inactive.

With `Cc1cccc2[nH]c(-c3ccc(-c4cccc(CN5CCC(CCN6CCCCC6)CC5)c4)s3)nc12`, the growth inhibition was 100% (active) in assay [1] and 101% (active) in assay [4]. Besides, the inhibition in assay [2] is 99% (active); in assay [3], -3%. In addition, the outcome in assay [5], in assay [6], in assay [7] and in assay [8] was inactive.

As for `O=C(Nc1cccc(Cl)c1Cl)Nc1ccnc2ccccc12`, the growth inhibition was 47% in assay [1] and 100% (active) in assay [4]. In addition, the inhibition in assay [2] was 31%; in assay [3], 4%. In addition, the result in assay [5], in assay [6], in assay [7] and in assay [8] was inactive.

For the molecule `CS(=O)(=O)CCNCc1cccc(-c2cc3c(Nc4ccc(OCc5ccccc5)cc4)ncnc3cn2)c1`, the growth inhibition is 26% in assay [1] and 101% (active) in assay [4]. The inhibition was 3% in assay [2] and 2% in assay [3]. The outcome in assay [5], in assay [6], in assay [7] and in assay [8] was inactive.

On to `c1ccc(C(c2cccs2)N2CCN(Cc3ccc(OCCCN4CCCCC4)cc3)CC2)cc1` (centres undefined), for which the growth inhibition was 14% in assay [1] and 91% (active) in assay [4]. For the same molecule, the inhibition is 41% in assay [2] and 2% in assay [3]. For the same molecule, the result in assay [5], in assay [6], in assay [7] and in assay [8] was inactive.

Turning to `CC(C)N1CCN(C(=O)c2ccc(CNCCCN3CCN(c4cccc(Cl)c4Cl)CC3)s2)CC1`, the results for the growth inhibition in assay [1] and in assay [4] were 44% and 102% (active), respectively. Moreover, the inhibition was 51% (active) in assay [2] and -3% in assay [3]. For the same molecule, the outcome in assay [5], in assay [6], in assay [7] and in assay [8] was inactive.

As to `CCc1nnc2sc(-c3cccc(NC(=O)c4ccc(C)c([N+](=O)[O-])c4)c3)nn12`, the results for the growth inhibition in assay [1] and in assay [4] were 46% and 82% (active), respectively. Also, the inhibition in assay [2] was 10%; in assay [3], 4%. Moreover, the result in assay [5], in assay [6], in assay [7] and in assay [8] was inactive.

As to `CC(C)Nc1nc(NC2CCCCC2)nc(N2CCCCCCC2)n1`, the figures for the growth inhibition in assay [1] and in assay [4] were 96% (active) and 86% (active), respectively. The inhibition in assay [2] was 13%; in assay [3] it was 2%. Besides, the result in assay [5], in assay [6], in assay [7] and in assay [8] was inactive.

Consider `CCN(CCCN1CCCCC1)c1cc(C)nc(Nc2cccc(C(F)(F)F)c2C)n1`, for which the growth inhibition in assay [1] was 37%; in assay [4], 99% (active). Besides, the results for the inhibition in assay [2] and in assay [3] were 57% (active) and -2%, respectively. Moreover, the outcome in assay [5], in assay [6], in assay [7] and in assay [8] was inactive.

On to `O=C(NC1CCN(CC2(c3ccc(Cl)cc3)CCCCC2)CC1)c1ccn[nH]1`, for which the growth inhibition is 96% (active) in assay [1] and 98% (active) in assay [4]. In addition, the inhibition in assay [2] is -3%; in assay [3], 4%. Also, the result in assay [5], in assay [6], in assay [7] and in assay [8] was inactive.

Consider `C=C1N(C)c2cc([N+](=O)[O-])c(N)cc2C1(C)C`, for which the values for the growth inhibition in assay [1] and in assay [4] were 83% (active) and 98% (active), respectively. Also, the inhibition in assay [2] is 22%; in assay [3] it was -2%. Besides, the outcome in assay [5], in assay [6], in assay [7] and in assay [8] was inactive.

On to `O=C(/C=C/c1ccc(Cl)c(Cl)c1)NCCCCCN1CCCN(C(=O)Nc2ccc(Br)cc2)CC1`, for which the growth inhibition in assay [1] is -4%; in assay [4] it was 99% (active). The results for the inhibition in assay [2] and in assay [3] were 38% and 0%, respectively. The outcome in assay [5], in assay [6], in assay [7] and in assay [8] was inactive.
